Measurements taken from the supplement of paper PMC10849652.
The full data set covers some 8,800 targets. This sample favours those with a hit. About 0.5% of all pairs of compound and target were hits.

Key:
Test in all cases: log2 fold change, soluble protein after heating vs DMSO (PISA); higher = thermal stabilisation; K562 lysate, 10 uM; active = over 0.2 and 3.5 SD of the protein, either way, in both replicates (recomputed)
erlotinib = compound: C#Cc1cccc(Nc2ncnc3cc(OCCOC)c(OCCOC)cc23)c1 [erlotinib]
Summary of the method: (§1)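 To prepare the extract, K562 pellets were dounce-homogenised in PBS pH 7.4 with 1 mM MgCl2, giving crude material at 1 mg/mL protein. This was treated with 10 μM compound for 30 min, then heated in aliquots for 3 min over 48°C-58°C before pooling and addition of NP-40 to 0.5% at 4°C. Centrifugation at 21,000xg for 90 min left soluble protein in the supernatant, which TMTpro 16plex LC-MS/MS quantified with equalised channel sums. Results are log-two fold changes in thermal stability compared with solvent controls, from duplicates.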

[1] = compound: C/C(=N\NC(=O)C1=CC(=CC=C1)S(=O)(=O)N2CCOCC2)/C3=C(C=CC(=C3)Cl)O
Summary of the method: as §1

[2] = compound: C1=CC(=CC=C1C2=NC3=C(N2)C=C(C=C3)C(=O)N)OC4=CC=C(C=C4)Cl
Summary of the method: as §1

[3] = compound: C1=CC2=C(C=CC(=C2)/C=C\3/C(=O)NC(=NCC4=CC=CS4)S3)N=C1
Summary of the method: as §1

[4] = compound: C1=CC2=NC=CN=C2C=C1/C=C/3\C(=O)NC(=O)S3
Summary of the method: as §1

[5] = compound: C1=CC=C(C=C1)C2=NC(=C(N2)C3=CC=NC=C3)C4=CC(=C(C=C4)Cl)O
Summary of the method: as §1

[6] = compound: C1=CC=C2C(=C1)C3=NNC4=CC=CC(=C43)C2=O
Summary of the method: as §1

[7] = compound: C1CCN(C1)C(=O)NC2=CC=CC(=C2)NC3=NC=C(C(=N3)NCCC4=CN=CN4)Br
Summary of the method: as §1

[8] = compound: C1CN(CCC1(CC2=CC=C(C=C2)Cl)N)C3=NC=NC4=C3C=CN4
Summary of the method: as §1

IRAK-1-4 Inhibitor I = compound: C1COCCN1CCN2C3=CC=CC=C3N=C2NC(=O)C4=CC(=CC=C4)[N+](=O)[O-] [IRAK-1-4 Inhibitor I]
Summary of the method: as §1

ibrutinib = compound: C=CC(=O)N1CCC[C@@H](n2nc(-c3ccc(Oc4ccccc4)cc3)c3c(N)ncnc32)C1 [ibrutinib]
Summary of the method: as §1

[9] = compound: CC(=O)c1cnc2ccc(-c3cc(Cl)c(O)c(Cl)c3)nc2c1N[C@H]1CC[C@H](CN(C)C)CC1
Summary of the method: as §1

ralimetinib = compound: CC(C)(C)Cn1c(N)nc2ccc(-c3[nH]c(C(C)(C)C)nc3-c3ccc(F)cc3)nc21 [ralimetinib]
Summary of the method: as §1

[10] = compound: CC(C)(O)CC(=O)NCCn1ccc2ncnc(Nc3ccc(Oc4cccc(C(F)(F)F)c4)c(Cl)c3)c21
Summary of the method: as §1

[11] = compound: CC(C)C1=C2N=C(C=C(N2N=C1)NCC3=CC=CC=C3)NCCCCCCN
Summary of the method: as §1

[12] = compound: CC1=C(C(CC(=O)N1)C2=CC=C(C=C2)C(F)(F)F)C(=O)NC3=C(C=C4C(=C3)C=NN4)F
Summary of the method: as §1

[13] = compound: CC1=C(C2=C(C=C1)C(=O)C3=CC=CC=C3N2CCCN)C
Summary of the method: as §1

[14] = compound: CC1=C(C=C(C=C1)NC(=O)C2=CC(=CC=C2)C(C)(C)C#N)NC3=CC4=C(C=C3)N=CN(C4=O)C
Summary of the method: as §1

[15] = compound: CC1=C(C=C(C=C1)NC(=O)C2=CC(=CC=C2)N(C)C)NC(=O)C3=CC=C(C=C3)O
Summary of the method: as §1

[16] = compound: CC1=CC=C(C=C1)SC2=C3C=C(SC3=CN=C2)C(=O)N
Summary of the method: as §1

Measured: log2 fold change

BCL2L12 (UniProt Q9HB09)
Sequence of UniProt Q9HB09 (Q9HB09 whole entry, looked up): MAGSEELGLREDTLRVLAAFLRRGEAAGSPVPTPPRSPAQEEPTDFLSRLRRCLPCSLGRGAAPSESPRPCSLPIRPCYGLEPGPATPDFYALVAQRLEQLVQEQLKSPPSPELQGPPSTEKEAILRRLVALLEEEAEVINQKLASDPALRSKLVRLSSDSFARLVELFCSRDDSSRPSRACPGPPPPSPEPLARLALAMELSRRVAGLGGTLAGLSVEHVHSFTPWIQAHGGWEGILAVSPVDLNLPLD
inactive: erlotinib 0.055 | [1] -0.067 | [2] -0.01 | [3] -0.056 | [4] 0.119 | [5] -0.111 | [6] 0.144 | [7] 0.162 | [8] 0.015 | IRAK-1-4 Inhibitor I 0.002 | ibrutinib -0.26 | [9] -0.084 | ralimetinib 0.073 | [10] -0.024 | [11] 0.057 | [12] 0 | [13] -0.021 | [14] 0.028 | [15] -0.024 | [16] 0.099

BLM (UniProt P54132)
Sequence of UniProt P54132 (P54132 whole entry, looked up): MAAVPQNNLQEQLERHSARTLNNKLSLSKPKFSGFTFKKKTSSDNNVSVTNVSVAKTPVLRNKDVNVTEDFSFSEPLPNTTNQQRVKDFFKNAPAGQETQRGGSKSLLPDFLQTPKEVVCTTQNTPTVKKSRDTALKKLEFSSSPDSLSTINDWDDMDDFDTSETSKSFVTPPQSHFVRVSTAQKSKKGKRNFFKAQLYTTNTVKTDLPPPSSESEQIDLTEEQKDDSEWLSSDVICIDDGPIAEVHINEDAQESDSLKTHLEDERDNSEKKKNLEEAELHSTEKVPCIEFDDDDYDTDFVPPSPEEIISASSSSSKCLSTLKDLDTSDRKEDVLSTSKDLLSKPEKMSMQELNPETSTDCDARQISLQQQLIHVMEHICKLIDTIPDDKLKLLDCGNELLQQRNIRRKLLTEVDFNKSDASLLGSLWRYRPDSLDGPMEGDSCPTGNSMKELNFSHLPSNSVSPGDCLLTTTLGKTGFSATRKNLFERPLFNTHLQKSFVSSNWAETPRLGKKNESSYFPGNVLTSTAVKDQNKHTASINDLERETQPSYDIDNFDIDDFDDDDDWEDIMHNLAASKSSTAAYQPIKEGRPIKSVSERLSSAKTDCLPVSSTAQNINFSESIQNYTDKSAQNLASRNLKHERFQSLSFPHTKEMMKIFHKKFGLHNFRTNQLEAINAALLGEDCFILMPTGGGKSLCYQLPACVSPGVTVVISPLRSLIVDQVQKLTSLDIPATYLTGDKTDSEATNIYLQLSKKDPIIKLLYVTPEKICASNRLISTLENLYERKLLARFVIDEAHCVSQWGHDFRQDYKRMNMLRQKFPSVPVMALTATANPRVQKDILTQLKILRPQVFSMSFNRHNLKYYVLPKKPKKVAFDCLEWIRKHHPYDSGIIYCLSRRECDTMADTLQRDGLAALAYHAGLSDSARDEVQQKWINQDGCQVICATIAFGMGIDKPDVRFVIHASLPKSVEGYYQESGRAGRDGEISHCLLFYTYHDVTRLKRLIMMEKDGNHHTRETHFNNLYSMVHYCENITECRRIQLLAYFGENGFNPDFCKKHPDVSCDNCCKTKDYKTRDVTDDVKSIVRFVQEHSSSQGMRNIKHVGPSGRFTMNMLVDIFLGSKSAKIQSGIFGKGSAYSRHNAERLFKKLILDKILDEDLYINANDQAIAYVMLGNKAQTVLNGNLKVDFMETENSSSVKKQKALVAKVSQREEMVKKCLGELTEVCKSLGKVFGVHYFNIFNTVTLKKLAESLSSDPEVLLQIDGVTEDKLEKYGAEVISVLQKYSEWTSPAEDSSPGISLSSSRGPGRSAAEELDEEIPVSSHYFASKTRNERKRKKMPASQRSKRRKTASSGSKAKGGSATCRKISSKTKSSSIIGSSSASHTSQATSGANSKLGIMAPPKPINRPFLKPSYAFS
inactive: erlotinib -0.034 | [1] 0.061 | [2] -0.042 | [3] 0.011 | [4] 0.032 | [5] 0.079 | [6] -0.059 | [7] -0.026 | [8] -0.01 | IRAK-1-4 Inhibitor I -0.02 | ibrutinib 0.128 | [9] 0.026 | ralimetinib -0.015 | [10] 0.031 | [11] -0.005 | [12] -0.019 | [13] 0.03 | [14] -0.058 | [15] 0.019 | [16] 0.036

CARD9 (UniProt Q9H257)
Sequence of UniProt Q9H257 (Q9H257 whole entry, looked up): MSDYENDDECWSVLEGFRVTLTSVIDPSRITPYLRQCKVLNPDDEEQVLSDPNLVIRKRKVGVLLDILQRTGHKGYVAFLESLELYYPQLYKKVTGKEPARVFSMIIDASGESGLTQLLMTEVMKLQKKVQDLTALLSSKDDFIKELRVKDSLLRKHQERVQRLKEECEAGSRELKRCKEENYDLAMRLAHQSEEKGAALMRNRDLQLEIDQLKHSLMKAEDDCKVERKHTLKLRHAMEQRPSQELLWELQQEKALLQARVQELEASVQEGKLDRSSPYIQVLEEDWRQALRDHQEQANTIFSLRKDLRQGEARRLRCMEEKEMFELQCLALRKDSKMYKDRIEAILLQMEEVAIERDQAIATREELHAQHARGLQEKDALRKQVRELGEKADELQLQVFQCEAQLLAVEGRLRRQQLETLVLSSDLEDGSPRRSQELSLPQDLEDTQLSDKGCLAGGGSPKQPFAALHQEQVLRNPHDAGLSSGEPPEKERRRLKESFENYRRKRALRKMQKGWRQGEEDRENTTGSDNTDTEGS
inactive: erlotinib 0.035 | [1] -0.024 | [2] -0.029 | [3] -0.02 | [4] -0.024 | [5] -0.009 | [6] 0.033 | [7] 0.015 | [8] -0.003 | IRAK-1-4 Inhibitor I 0.017 | ibrutinib -0.034 | [9] 0.037 | ralimetinib 0.014 | [10] -0.029 | [11] 0.019 | [12] -0.022 | [13] -0.027 | [14] -0.005 | [15] -0.008 | [16] -0.038

CELF1 isoform 4 (UniProt Q92879)
Sequence of UniProt Q92879 (Q92879 whole entry, looked up): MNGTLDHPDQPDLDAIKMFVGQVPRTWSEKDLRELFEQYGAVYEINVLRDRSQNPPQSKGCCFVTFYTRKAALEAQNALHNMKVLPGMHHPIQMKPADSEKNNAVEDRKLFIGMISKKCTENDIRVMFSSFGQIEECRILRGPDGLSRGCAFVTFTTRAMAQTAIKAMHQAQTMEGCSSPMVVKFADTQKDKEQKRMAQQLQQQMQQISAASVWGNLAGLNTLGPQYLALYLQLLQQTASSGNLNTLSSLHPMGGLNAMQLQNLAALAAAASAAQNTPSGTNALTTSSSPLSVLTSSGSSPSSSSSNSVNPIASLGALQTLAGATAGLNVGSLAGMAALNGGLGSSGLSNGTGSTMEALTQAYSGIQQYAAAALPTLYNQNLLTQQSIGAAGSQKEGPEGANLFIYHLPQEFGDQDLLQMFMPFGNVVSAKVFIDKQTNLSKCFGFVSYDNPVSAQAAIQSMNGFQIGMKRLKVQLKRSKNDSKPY
inactive: erlotinib -0.101 | [1] -0.039 | [2] 0.013 | [3] 0.055 | [4] 0 | [5] -0.031 | [6] -0.03 | [7] -0.002 | [8] -0.043 | IRAK-1-4 Inhibitor I -0.045 | ibrutinib 0.027 | [9] -0.027 | ralimetinib 0.034 | [10] -0.004 | [11] 0.033 | [12] 0.072 | [13] 0.016 | [15] 0 | [16] 0.025
active: [14] -0.331

CHCHD2 (UniProt Q9Y6H1)
Sequence of UniProt Q9Y6H1 (Q9Y6H1 whole entry, looked up): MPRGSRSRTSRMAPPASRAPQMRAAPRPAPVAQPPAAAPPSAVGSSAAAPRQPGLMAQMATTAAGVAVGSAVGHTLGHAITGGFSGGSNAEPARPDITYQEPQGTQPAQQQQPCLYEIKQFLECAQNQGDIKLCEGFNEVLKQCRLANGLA
inactive: erlotinib -0.068 | [1] -0.03 | [2] -0.086 | [3] 0.033 | [4] -0.024 | [5] 0.027 | [6] 0.092 | [7] 0.009 | [8] 0.057 | IRAK-1-4 Inhibitor I -0.005 | ibrutinib -0.122 | [9] -0.005 | ralimetinib -0.068 | [10] 0.035 | [11] 0.02 | [12] 0.112 | [13] 0.023 | [14] -0.172 | [15] -0.046 | [16] 0.069

CCNB1 (UniProt P14635)
Sequence of UniProt P14635 (P14635 whole entry, looked up): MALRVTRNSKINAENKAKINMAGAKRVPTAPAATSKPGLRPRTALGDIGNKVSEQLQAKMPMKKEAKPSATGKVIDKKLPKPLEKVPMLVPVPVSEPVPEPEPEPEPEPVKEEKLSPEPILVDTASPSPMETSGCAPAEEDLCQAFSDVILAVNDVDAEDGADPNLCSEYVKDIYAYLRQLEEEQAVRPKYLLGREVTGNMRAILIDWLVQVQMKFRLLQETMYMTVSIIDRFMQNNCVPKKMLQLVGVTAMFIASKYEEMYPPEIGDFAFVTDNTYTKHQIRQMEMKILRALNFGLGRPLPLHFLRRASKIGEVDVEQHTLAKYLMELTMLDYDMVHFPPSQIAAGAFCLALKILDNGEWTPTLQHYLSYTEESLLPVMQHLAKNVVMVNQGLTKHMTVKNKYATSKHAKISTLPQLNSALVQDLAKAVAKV
inactive: erlotinib -0.013 | [1] 0.008 | [2] 0.032 | [3] -0.019 | [4] 0.01 | [5] 0.001 | [6] -0.11 | [7] -0.034 | [8] 0.026 | IRAK-1-4 Inhibitor I 0.01 | ibrutinib -0.01 | ralimetinib 0.009 | [10] -0.045 | [11] -0.012 | [12] -0.005 | [13] 0.003 | [14] 0.044 | [15] -0.002 | [16] 0
active: [9] 0.503

CCNC (UniProt P24863)
Sequence of UniProt P24863 (P24863 whole entry, looked up): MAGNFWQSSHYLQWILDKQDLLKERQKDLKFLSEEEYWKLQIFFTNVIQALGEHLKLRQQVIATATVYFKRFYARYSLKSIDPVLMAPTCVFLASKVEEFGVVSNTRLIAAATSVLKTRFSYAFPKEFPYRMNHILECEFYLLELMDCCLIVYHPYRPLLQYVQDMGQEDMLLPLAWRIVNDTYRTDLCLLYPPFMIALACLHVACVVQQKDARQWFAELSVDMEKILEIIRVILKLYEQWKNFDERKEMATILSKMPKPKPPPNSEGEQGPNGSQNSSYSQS
inactive: erlotinib 0.081 | [1] -0.158 | [2] -0.078 | [3] -0.102 | [4] 0.127 | [5] -0.045 | [6] 0.163 | [7] -0.087 | [8] -0.049 | IRAK-1-4 Inhibitor I -0.008 | ibrutinib -0.04 | [9] 0.087 | ralimetinib 0.026 | [10] 0.011 | [11] 0.02 | [12] -0.05 | [13] 0.034 | [14] 0.061 | [15] 0.016 | [16] 0.184

CARNMT1 (UniProt Q8N4J0)
inactive: erlotinib 0 | [1] 0.004 | [2] 0.028 | [3] -0.019 | [4] 0.029 | [5] -0.015 | [6] -0.05 | [7] -0.008 | [8] -0.011 | IRAK-1-4 Inhibitor I 0.029 | ibrutinib -0.014 | [9] -0.003 | ralimetinib -0.007 | [10] -0.056 | [11] -0.041 | [12] 0.004 | [13] -0.014 | [14] 0.082 | [15] -0.043 | [16] -0.006

CCAR2 (UniProt Q8N163)
inactive: erlotinib -0.004 | [1] -0.006 | [2] -0.003 | [3] -0.01 | [4] 0.01 | [5] 0.005 | [6] 0.001 | [7] 0 | [8] 0.001 | IRAK-1-4 Inhibitor I -0.009 | ibrutinib 0.025 | [9] -0.019 | ralimetinib 0.012 | [10] -0.006 | [11] -0.018 | [12] 0 | [13] 0.01 | [14] 0.003 | [15] 0.015 | [16] -0.005

CBR1 (UniProt P16152)
Sequence of UniProt P16152 (P16152 whole entry, looked up): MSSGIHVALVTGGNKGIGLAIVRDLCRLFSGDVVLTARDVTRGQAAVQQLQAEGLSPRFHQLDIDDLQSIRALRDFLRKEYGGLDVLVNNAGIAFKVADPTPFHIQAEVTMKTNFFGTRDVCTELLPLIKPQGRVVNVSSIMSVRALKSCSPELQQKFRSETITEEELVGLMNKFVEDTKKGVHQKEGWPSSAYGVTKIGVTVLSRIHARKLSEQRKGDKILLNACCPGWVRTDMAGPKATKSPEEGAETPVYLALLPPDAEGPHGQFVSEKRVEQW
inactive: erlotinib 0.011 | [1] 0.025 | [2] -0.001 | [3] 0.003 | [4] 0.016 | [5] 0.047 | [6] -0.001 | [7] -0.008 | [8] -0.006 | IRAK-1-4 Inhibitor I -0.033 | ibrutinib 0.04 | [9] -0.017 | ralimetinib 0.009 | [10] 0.006 | [11] 0.001 | [12] -0.032 | [13] 0.045 | [14] -0.015 | [15] 0.02 | [16] -0.003

CDC42EP4 (UniProt Q9H3Q1)
inactive: erlotinib 0.025 | [1] -0.053 | [2] -0.005 | [3] 0.017 | [4] -0.109 | [5] 0.007 | [6] 0.044 | [7] -0.069 | [8] 0.054 | IRAK-1-4 Inhibitor I -0.055 | ibrutinib 0.07 | [9] -0.014 | ralimetinib 0.034 | [10] -0.006 | [11] 0.01 | [12] 0.024 | [13] 0.026 | [14] 0.155 | [15] -0.018 | [16] -0.035

ATAD3B (UniProt Q5T9A4)
inactive: erlotinib -0.016 | [1] 0.031 | [2] -0.111 | [3] 0.029 | [4] 0.019 | [5] -0.017 | [6] 0.096 | [7] 0.018 | [8] -0.009 | IRAK-1-4 Inhibitor I 0.032 | ibrutinib -0.054 | [9] 0.018 | ralimetinib -0.027 | [10] -0.069 | [11] -0.012 | [12] -0.026 | [13] -0.028 | [14] -0.03 | [15] 0.045 | [16] 0.015

CCNH (UniProt P51946)
Sequence of UniProt P51946 (P51946 whole entry, looked up): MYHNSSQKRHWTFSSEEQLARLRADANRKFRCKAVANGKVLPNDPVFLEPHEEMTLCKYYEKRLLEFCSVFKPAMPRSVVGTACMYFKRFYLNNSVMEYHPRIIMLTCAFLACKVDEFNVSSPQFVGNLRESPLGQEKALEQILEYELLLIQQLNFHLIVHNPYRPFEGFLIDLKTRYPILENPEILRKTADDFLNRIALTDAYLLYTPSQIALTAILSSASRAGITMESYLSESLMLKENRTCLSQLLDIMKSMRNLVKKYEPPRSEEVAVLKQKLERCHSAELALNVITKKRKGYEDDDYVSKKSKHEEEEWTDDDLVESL
inactive: erlotinib 0.018 | [1] -0.018 | [2] 0.074 | [3] -0.055 | [4] -0.029 | [5] 0 | [6] -0.021 | [7] -0.047 | [8] 0.012 | IRAK-1-4 Inhibitor I -0.005 | ibrutinib 0.018 | [9] -0.149 | ralimetinib -0.001 | [10] -0.064 | [11] -0.058 | [12] -0.044 | [13] -0.025 | [14] -0.044 | [15] 0.018 | [16] -0.016

CDC16 (UniProt Q13042)
inactive: erlotinib -0.006 | [1] -0.067 | [2] -0.051 | [3] 0.031 | [4] -0.009 | [5] 0.006 | [6] 0.019 | [7] 0.027 | [8] -0.056 | IRAK-1-4 Inhibitor I -0.004 | ibrutinib 0.02 | [9] 0.019 | ralimetinib 0.025 | [10] -0.022 | [11] 0.012 | [12] -0.006 | [13] 0.04 | [14] -0.029 | [15] -0.005 | [16] 0.025

BUD23 isoform 3 (UniProt O43709)
Sequence of UniProt O43709 (O43709 whole entry, looked up): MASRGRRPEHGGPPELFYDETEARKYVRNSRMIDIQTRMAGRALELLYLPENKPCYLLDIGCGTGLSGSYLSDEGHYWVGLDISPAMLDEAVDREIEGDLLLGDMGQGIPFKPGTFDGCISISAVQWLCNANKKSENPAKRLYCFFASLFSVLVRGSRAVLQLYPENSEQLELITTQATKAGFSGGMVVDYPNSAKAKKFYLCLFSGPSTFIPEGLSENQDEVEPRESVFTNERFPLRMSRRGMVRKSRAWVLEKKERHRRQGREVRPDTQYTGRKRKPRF
inactive: erlotinib 0.074 | [1] -0.046 | [2] 0.009 | [3] -0.008 | [4] -0.097 | [5] -0.02 | [6] -0.01 | [7] -0.026 | [8] -0.033 | IRAK-1-4 Inhibitor I -0.017 | ibrutinib -0.017 | [9] -0.007 | ralimetinib 0.089 | [10] -0.002 | [11] -0.064 | [12] -0.004 | [13] 0.119 | [14] -0.056 | [15] -0.023 | [16] -0.001

CENPQ (UniProt Q7L2Z9)
Sequence of UniProt Q7L2Z9 (Q7L2Z9 whole entry, looked up): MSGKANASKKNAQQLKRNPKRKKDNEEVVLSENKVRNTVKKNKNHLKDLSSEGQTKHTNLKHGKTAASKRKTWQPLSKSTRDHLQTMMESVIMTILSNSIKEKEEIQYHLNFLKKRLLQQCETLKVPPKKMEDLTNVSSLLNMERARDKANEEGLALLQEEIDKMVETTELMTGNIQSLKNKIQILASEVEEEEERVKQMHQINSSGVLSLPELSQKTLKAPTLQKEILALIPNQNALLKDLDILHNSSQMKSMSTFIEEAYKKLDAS
inactive: erlotinib -0.064 | [1] -0.011 | [2] 0.057 | [3] 0.098 | [4] 0.078 | [5] 0.016 | [6] 0.033 | [7] -0.069 | [8] 0.111 | IRAK-1-4 Inhibitor I -0.012 | ibrutinib 0.009 | [9] 0.162 | ralimetinib 0.029 | [10] -0.002 | [11] 0.005 | [12] 0.097 | [13] -0.153 | [14] -0.057 | [15] -0.075 | [16] 0.013
